Laboratory results reported in PubChem BioAssay (Tox21).
Inconclusive results are not listed. A call without a number means that no potency is given here. A number with no mark means an inactive call. Calls of active or inactive are those of the source. Unless noted, calls follow the shape of the dose curve; as a rule, active = well fitted curve in the direction sought with a large enough effect in the repeat runs; inconclusive = weak or mixed curves; inactive = no such curve, though single readings can be large; an effect the other way counts as inactive or inconclusive.

Tests used:
[1] = qHTS assay to identify small molecule antagonists of the estrogen related receptor (ERR) signaling pathway - cell viability counter screen (AID 1224818); also: potency is read from the fitted curve at half-maximal effect
In short: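 ERR cells, 2,000 per well, compound added after 6 h and incubated 17.5 h at 37 C. Viability read by CellTiter-Fluor fluorescence after a further 30 min at 37 C.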

[2] = qHTS assay to identify small molecule agonists of the estrogen related receptor (ERR) signaling pathway (AID 1224820)
In short: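 Quantitative HTS of the LOPAC library used NTP ERR reporter cells treated 18 h at 37 C. Signal is luminescence after One-Glo addition and a 30 min room-temperature incubation.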

[3] = qHTS assay to identify small molecule antagonists of the estrogen related receptor signaling pathway with the pleiotropic PPARgamma coactivator (PGC) cell viability counter screen (AID 1224822; also: potency is read from the fitted curve at half-maximal effect)
In short: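 PGC/ERR cells rested 6 h, then compound-treated 17.5 h at 37 C. CellTiter-Fluor added for 30 min at 37 C, viability measured by fluorescence intensity.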

[4] = qHTS assay to identify small molecule agonists of the estrogen related receptor signaling pathway with the pleiotropic PPARgamma coactivator (PGC) (AID 1224823)
In short: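 Cell-based luciferase assay in the NTP-supplied PGC/ERR line, 2,000 cells/well; 18 h compound exposure at 37 C, luminescence after One-Glo.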

[5] = system: estrogen-related receptor alpha (ERRalpha) with PGC-1alpha coactivator, human; experiment: qHTS assay to identify small molecule antagonists of the estrogen related receptor signaling pathway with the pleiotropic PPARgamma coactivator (PGC) (AID 1224821; calls by dose curve; also: nearly all actives have a fitted effect of over 50% in size; also: potency is read from the fitted curve at half-maximal effect)
In short: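 Quantitative HTS for antagonism: PGC/ERR cells received compounds after 6 h attachment and were incubated 18 h at 37 C, with luminescence (One-Glo) as the endpoint.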

[6] = qHTS assay to identify small molecule antagonists of the estrogen related receptor (ERR) signaling pathway (AID 1224819;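 also: luminescence from an ERR-driven luciferase reporter measured with One-Glo reagent; series mostly up to about 46 µM; nearly all actives have a fitted effect of over 50% in size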)
In short: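 ERR reporter cell line (NTP) plated at 2,000 cells/well, settled 6 h at 37C/5% CO2, then exposed to LOPAC compounds for 18 h at 37C. One-Glo luciferase luminescence read after 30 min at room temperature.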

| SMILES | Potency [1] | Potency [2] | Potency [3] | Potency [4] | Potency [5] | Potency [6] |
| --- | --- | --- | --- | --- | --- | --- |
| CCCc1c(-c2ccc(O)cc2)nn(-c2ccc(O)cc2)c1-c1ccc(O)cc1 | inactive | inactive | inactive | inactive |  |  |
| CC[n+]1c(/C=C/C=C2/N(C)c3ccccc3C2(C)C)sc2ccccc21 | 9.08 µM (active) |  | 3.9 µM (active) | inactive | 0.492 µM (active) |  |
| Cn1cc(C(F)(F)F)nc1-c1ccc(OCC(O)CNCCOc2ccc(O)c(C(N)=O)c2)cc1 (stereo not given) | inactive | inactive | inactive | inactive |  |  |
| Nc1ccn([C@H]2O[C@H](CO)[C@@H](O)C2(F)F)c(=O)n1 | inactive |  | inactive |  |  |  |
| NC(N)=NCc1cccc(I)c1 | inactive | inactive | inactive | inactive |  |  |
| Oc1cc(O)c2c(c1)O[C@H](c1ccc(O)c(O)c1)[C@@H](O)C2 | inactive |  | inactive |  |  |  |
| O=C(O)c1ccccc1Nc1cccc(OCc2ccc3ccccc3n2)c1 | inactive | inactive | inactive | inactive | inactive |  |
| CCCCCCCC/C=C\CCCCCCCC(=O)NCCc1ccc(O)c(O)c1 | inactive | inactive |  | inactive | inactive |  |
| CCCCCCN(CCCCCC)C(=O)Cc1c(-c2ccc(F)cc2)[nH]c2ccccc12 | inactive | inactive |  | inactive |  |  |
| O=[N+]([O-])c1ccc(CNc2nc(NCc3cccc(C(F)(F)F)c3)nc3nc[nH]c23)cc1 | inactive | inactive | inactive | inactive |  |  |
| CCC1(O)CC2CN(CCc3c([nH]c4ccccc34)[C@@](C(=O)OC)(c3cc4c(cc3OC)N(C)C3[C@]45CCN4CC=C[C@@](CC)([C@@H](OC(C)=O)[C@]3(O)C(=O)OC)[C@H]45)C2)C1 (stereo not given in full) | inactive | inactive | inactive | inactive |  |  |
| O=C(Nc1ccc2c(c1)CCN(Cc1ncn[nH]1)C2)c1ccccc1-c1ccc(C(F)(F)F)cc1 | inactive | inactive | inactive | inactive |  |  |
| CN1CCc2cccc3c2C1Cc1ccc(O)c(O)c1-3 (stereo not given) | inactive |  |  | inactive | 26.6 µM (active) |  |
| Cc1ccccc1/C=C/C1=NCCN1 | inactive | inactive |  | inactive |  |  |
| NCC(O)c1ccc(O)c(O)c1 (stereo not given) | inactive |  | inactive |  |  |  |
| O=C1C2C=CC=CC2=NC(=S)N1CCN1CCC(=C(c2ccc(F)cc2)c2ccc(F)cc2)CC1 (stereo not given) | inactive | inactive |  | inactive | 25.6 µM (active) |  |
| CC(=O)SC1CC2=CC(=O)CC[C@]2(C)C2CC[C@@]3(C)C(CC[C@@]34CCC(=O)O4)C12 (stereo not given in full) | inactive |  | inactive |  |  |  |
| CC(N)=NCCCC[C@@H](N)C(=O)O |  | inactive | inactive | inactive | inactive | inactive |
| CC(C)NC[C@H](O)COc1cccc2[nH]ccc12 | inactive |  | inactive |  |  |  |
